These results are taken from the supplement of paper PMC13380429.

Test [1] has as its system Vero E6 infected with SARS-CoV-2. The test can be described thus: morphology score (similarity to uninfected cells); higher = more like uninfected cells. Conditions: 24 h.
Test [2] has the same test system. The test can be described thus: SARS-CoV-2 infection rate relative to infected DMSO; higher = more infection, active = 60 or less. As to conditions: 24 h.

Turning to `O=C(c1ccc(F)cc1)C1CCN(CCn2c(=S)[nH]c3ccccc3c2=O)CC1` [altanserin] (10 µM), the morphology score in test [1] was -0.0789. Moreover, in test [2], the SARS-CoV-2 infection rate is 99% (inactive).
Turning to `O=C(NC[C@H](O)CN1CCc2ccccc2C1)c1cc(NC2COC2)ncn1` (10 µM), the morphology score in test [1] was -0.0443. Also, the SARS-CoV-2 infection rate in test [2] is 100% (inactive).
In turn, `c1ccc2sc(N3CCN(Cc4ccc5c(c4)OCO5)CC3)nc2c1` [2-[1-(4-piperonyl)piperazinyl]benzothiazole] (10 µM) returned a morphology score in test [1] of 0.00324. Besides, the SARS-CoV-2 infection rate in test [2] was 102% (inactive).
The corresponding values for `CNC1CC(c2ccc(Cl)c(Cl)c2)c2ccccc21` (configuration not stated) [indatraline] (10 µM) are -0.112 and 114% (inactive).
The corresponding values for `CN(C)C/C=C/C(=O)Nc1cc2c(Nc3ccc(F)c(Cl)c3)ncnc2cc1O[C@H]1CCOC1` [afatinib] (0.833333 µM) are -0.0622 and 114% (inactive).
Compound `NC1=N[C@@]2(c3cc(NC(=O)c4ccc(F)cn4)ccc3F)COC[C@H]2CS1` (10 µM) returned a morphology score in test [1] of 0.00208. Besides, in test [2], the SARS-CoV-2 infection rate was 116% (inactive).
The matching figures for `COc1ccc(CCC(=O)Nc2nc3ccc(Cl)cc3s2)cc1OC` (10 µM): 0.197 and 100% (inactive).
The corresponding values for `NCCCC(O)(P(=O)(O)O)P(=O)(O)O` [alendronate] (10 µM) are 0.102 and 110% (inactive).
The matching figures for `O=C(O)[C@H]1CC[C@H](c2cc3cccnc3c(-c3cccc(F)c3)n2)CC1` (10 µM): 0.315 and 103% (inactive).
In test [1], `COc1ccccc1C1(O)CCN(CCCn2c3ccccc3c3ccccc32)CC1` (0.833333 µM) had a morphology score of 0.0278. Besides, the SARS-CoV-2 infection rate in test [2] is 97.5% (inactive).
`CCC(=O)O[C@]1(C(=O)COC(C)=O)CC[C@H]2[C@@H]3C[C@H](C)C4=CC(=O)C=C[C@]4(C)[C@H]3[C@@H](O)C[C@@]21C` [methylprednisolone-aceponate] (10 µM) gave a morphology score in test [1] of 0.0786. Besides, in test [2], the SARS-CoV-2 infection rate was 108% (inactive).
The corresponding values for `CC(=O)OCC(=O)[C@@]1(O)CC[C@H]2[C@@H]3CCC4=CC(=O)CC[C@]4(C)[C@@]3(F)[C@@H](O)C[C@@]21C` (10 µM) are 0.0369 and 99.5% (inactive).
The matching figures for `Cc1c(CN(C)C(=O)/C=C/c2cnc3c(c2)CCC(=O)N3)oc2ccccc12` (10 µM): 0.182 and 94% (inactive).
The corresponding values for `CS(=O)(=O)Nc1ccc([N+](=O)[O-])cc1Oc1ccccc1` [nimesulide] (10 µM) are 0.0266 and 105% (inactive).
Turning to `CC(=O)Oc1ccccc1C(=O)O` [aspirin] (10 µM), the morphology score in test [1] is -0.027. Also, in test [2], the SARS-CoV-2 infection rate was 98% (inactive).
The matching figures for `O=C(O)c1cccnc1C(=O)O` [quinolinic-acid] (10 µM): 0.107 and 108% (inactive).
The matching figures for `CC(C)(O)c1ccccc1CC[C@@H](SCC1(CC(=O)O)CC1)c1cccc(/C=C/c2ccc3ccc(Cl)cc3n2)c1` [montelukast] (10 µM): 0.169 and 92.5% (inactive).
The matching figures for `CN(CCCN1c2ccccc2CCc2ccccc21)CC(=O)c1ccc(Cl)cc1` [lofepramine] (10 µM): -0.0945 and 114% (inactive).
For `CC1(C)S[C@@H]2[C@H](NC(=O)[C@H](N)c3ccccc3)C(=O)N2[C@H]1C(=O)O` [ampicillin] (10 µM), in test [1], the morphology score turned out to be 0.141. The SARS-CoV-2 infection rate in test [2] was 102% (inactive).
The corresponding values for `Nc1ncnc2c1c(-c1ccc(Cl)cc1)nn2-c1cccc(-c2cnnn2Cc2cccc(-c3ccccc3)c2)c1` (10 µM) are -0.00803 and 104% (inactive).
The matching figures for `O=C(O)c1nc(=O)[nH]c(=O)[nH]1` [oxonic-acid] (10 µM): -0.0587 and 115% (inactive).
The matching figures for `Nc1nc2c(c(N3CCNCC3)n1)CCC1=C2[C@@H]2CCCC[C@@H]2O1` (10 µM): 0.247 and 83.5% (inactive).
On to `S=C(NCc1ccc2c(c1)OCO2)N1CCN(c2ncnc3c2oc2ccccc23)CC1` [amuvatinib] (0.833333 µM), for which the morphology score in test [1] was 0.0595. In test [2], the SARS-CoV-2 infection rate was 92.5% (inactive).
The matching figures for `N[C@H](CO)C(=O)O` [D-serine] (10 µM): 0.0301 and 104% (inactive).
The matching figures for `O=C1CCCN1CC#CCN1CCCC1` [oxotremorine-sesquifumarate] (10 µM): 0.062 and 100% (inactive).
The corresponding values for `CC1(C)S[C@@H]2[C@H](NC(=O)COc3ccccc3)C(=O)N2[C@H]1C(=O)O` [penicillin-v-potassium] (10 µM) are -0.0155 and 116% (inactive).
`CC(=O)Nc1ccc(CC(=O)O)cc1` [actarit] (10 µM) displayed a morphology score in test [1] of 0.181. The SARS-CoV-2 infection rate in test [2] is 99.5% (inactive).
`OC(CCN1CCCCC1)(c1ccccc1)C1CC2C=CC1C2` (configuration not stated) [biperiden] (10 µM) had a morphology score in test [1] of 0.48. Besides, the SARS-CoV-2 infection rate in test [2] was 75.5% (inactive).
The corresponding values for `COc1ccc(/C=C\c2cc(OC)c(OC)c(OC)c2)cc1OP(=O)(O)O` [fosbretabulin] (0.833333 µM) are 0.0485 and 112% (inactive).
The compound `Nc1[nH]cnc2ncnc1-2` [adenine] (10 µM) displayed a morphology score in test [1] of 0.0482. In test [2], the SARS-CoV-2 infection rate was 102% (inactive).
The matching figures for `Cc1c(N)c(=O)n(-c2ccccc2)n1C` [ampyrone] (10 µM): -0.0355 and 113% (inactive).
For the compound `CNC(=O)CN1CCC(Oc2cc3c(Nc4cccc(Cl)c4F)ncnc3cc2OC)CC1` (0.833333 µM), the morphology score in test [1] is -0.193. For the same compound, the SARS-CoV-2 infection rate in test [2] was 107% (inactive).
The corresponding values for `O=C(NC1CCN(CCc2c[nH]c3ccccc23)CC1)c1ccccc1` [indoramin] (10 µM) are 0.105 and 102% (inactive).
The corresponding values for `N=C(N)NC(=O)Cc1c(Cl)cccc1Cl` [guanfacine] (10 µM) are 0.255 and 86% (inactive).
With `C[C@H](CCC(=O)O)[C@H]1CC[C@H]2[C@@H]3C(=O)C[C@@H]4CC(=O)CC[C@]4(C)[C@H]3CC(=O)[C@]12C` [dehydrocholate-acid] (10 µM), in test [1], the morphology score turned out to be 0.231. The SARS-CoV-2 infection rate in test [2] was 94.8% (inactive).
The matching figures for `CC(C)N(CC[C@H](c1ccccc1)c1cc(CO)ccc1O)C(C)C` [5-hydroxymethyl-tolterodine] (10 µM): 0.191 and 94.5% (inactive).
The matching figures for `CC[C@H](NC(=O)c1c(O)c(-c2ccccc2)nc2ccccc12)c1ccccc1` [talnetant] (10 µM): -0.0287 and 117% (inactive).
The corresponding values for `C[C@@]1(c2cc(-c3cncnc3)c(F)cc2F)CCSC(N)=N1` (10 µM) are 0.151 and 106% (inactive).
Take `CC(C)(Oc1ccc(Cl)cc1)C(=O)N1CSCC1C(=O)O` (configuration not stated) [timofibrate] (10 µM): in test [1], the morphology score is 0.0255. For the same compound, in test [2], the SARS-CoV-2 infection rate is 106% (inactive).
Take `CCCNC(=O)NS(=O)(=O)c1ccc(Cl)cc1` [chlorpropamide] (10 µM): the morphology score in test [1] was 0.266. For the same compound, in test [2], the SARS-CoV-2 infection rate is 79.5% (inactive).
The corresponding values for `Cc1c(Cl)c(C)[n+]([O-])c(Cl)c1-c1noc(-c2cc(O)c(O)c([N+](=O)[O-])c2)n1` [opicapone] (10 µM) are 0.125 and 102% (inactive).
The corresponding values for `O=c1[nH]c2ccccc2n1C1CCN(CCOc2ccccc2)CC1` [oxiperomide] (0.833333 µM) are -0.0147 and 104% (inactive).
The corresponding values for `O=C(CCBr)N1CC[N+]2(CC1)CC[N+]1(CCN(C(=O)CCBr)CC1)CC2` [spirobromin] (10 µM) are -0.0585 and 112% (inactive).
The compound `Cc1[nH]c(/C=C2\C(=O)Nc3ccc(S(=O)(=O)N(C)c4cccc(Cl)c4)cc32)c(C)c1C(=O)N1CCN(C)CC1` (10 µM) displayed a morphology score in test [1] of 0.493. In addition, in test [2], the SARS-CoV-2 infection rate is 104% (inactive).
The corresponding values for `C/C(=C\C(=O)OCCCCCCCCC(=O)O)C[C@@H]1OC[C@H](C[C@@H]2O[C@H]2[C@@H](C)[C@H](C)O)[C@@H](O)[C@H]1O` [mupirocin] (10 µM) are 0.0465 and 110% (inactive).
Take `O=c1[nH]c([C@@H]2CCCN2)nc2c1oc1ccc(Cl)cc12` (0.833333 µM): in test [1], the morphology score was found to be 0.106. In addition, the SARS-CoV-2 infection rate in test [2] is 104% (inactive).
The matching figures for `CCOC(=O)Nc1nc2ccccc2[nH]1` [lobendazole] (10 µM): 0.0965 and 101% (inactive).
The matching figures for `Cc1nc2c(-c3cnc(N)nc3)nc(N3CCOCC3)nc2n1C(C)C` (10 µM): -0.0616 and 108% (inactive).
On to `COc1ccccc1N1CCN(CCN2C(=O)CC3(CCCC3)CC2=O)CC1` (10 µM), for which the morphology score in test [1] was -0.291. Also, the SARS-CoV-2 infection rate in test [2] is 116% (inactive).
The compound `COc1ccccc1Oc1c(NS(=O)(=O)c2ccc(C)cn2)nc(-c2ccncc2)nc1OC` (10 µM) showed a morphology score in test [1] of 0.183. In test [2], the SARS-CoV-2 infection rate was 85.5% (inactive).
The matching figures for `O=C(Nc1c(Cl)cncc1Cl)c1ccc(OC(F)F)c(OCC2CC2)c1` [roflumilast] (10 µM): 0.202 and 97% (inactive).
The matching figures for `O=C(Nc1nc(-c2cc(Cl)cs2)c(N2CCN(C3CCCCC3)CC2)s1)c1cnc(N2CCC(C(=O)O)CC2)c(Cl)c1` [avatrombopag] (10 µM): 0.0997 and 100% (inactive).
The matching figures for `O=C(Nc1cccc(C(F)(F)F)c1)Nc1ccc(Br)cc1-c1nnn[nH]1` (10 µM): -0.0612 and 108% (inactive).
On to `O=C(O)C[C@H](O)C(=O)O` [malic-acid] (10 µM), for which, in test [1], the morphology score was -0.0659. The SARS-CoV-2 infection rate in test [2] was 104% (inactive).
`O=S(=O)(Cc1ccccc1)Nc1ccc(-c2ccc3c(cnn3-c3ccc(F)cc3)c2)c(C(F)(F)F)c1` (10 µM) returned a morphology score in test [1] of 0.22. Besides, the SARS-CoV-2 infection rate in test [2] is 91.5% (inactive).
In the case of `[N-]=[N+]=CC(=O)CC[C@H](N)C(=O)O` [6-diazo-5-oxo-L-norleucine] (10 µM), the morphology score in test [1] is 0.196. For the same compound, the SARS-CoV-2 infection rate in test [2] is 93.5% (inactive).
The matching figures for `CC1(C)CC[C@]2(C(=O)O)CC[C@]3(C)[C@H](C(=O)C=C4[C@@]5(C)C=C(C#N)C(=O)C(C)(C)[C@@H]5CC[C@]43C)[C@@H]2C1` [bardoxolone] (0.833333 µM): 0.164 and 104% (inactive).
The corresponding values for `Nc1nc(O)c2nc(Br)n([C@@H]3O[C@@H]4COP(=O)(O)O[C@H]4[C@H]3O)c2n1` [8-bromo-cGMP] (10 µM) are 0.0521 and 97% (inactive).
The matching figures for `NC(=O)c1ccc(-c2nc(-c3ccccn3)c(-c3ccc4c(c3)OCO4)[nH]2)cc1` (10 µM): -0.124 and 109% (inactive).
In the case of `CCCCc1ccc2[nH]c(NC(=O)OC)nc2c1` [parbendazole] (10 µM), in test [1], the morphology score was -0.112. For the same compound, in test [2], the SARS-CoV-2 infection rate was 111% (inactive).
The corresponding values for `CC(C)(C)c1ccc(CN2CCN(C(c3ccccc3)c3ccc(Cl)cc3)CC2)cc1` (configuration not stated) [buclizine] (10 µM) are 0.307 and 90.5% (inactive).
